Assay results: PubChem BioAssay (EPA / NIEHS)
“And” between values parts separate entries of the source, which are not always exact repeats. Identical values can stand only once. More than one record can exist for a structure, and the calls need not agree. The source made the active and inactive calls. Rule for the calls: active = hit-call score of the fitted dose curve at least 0.9, where 1 is the maximum; inactive = score below 0.9.

What was measured:
[1] = ATG_E_Box_CIS: Attagene CIS-FACTORIAL HepG2 Assay for human Enhancer Box (E-box) (AID 2282936); details: HepG2 E-box cis-reporter transcription, actives raise or lower the signal
In short: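 Transiently transfected HepG2, endogenous TF-driven reporters, 24 h dosing. Readout: RT-PCR plus capillary electrophoresis of fluorescent reporter fragments. Gain or loss of signal fitted bidirectionally against DMSO baseline.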

[2] = ATG_M_61_CIS: Attagene CIS-FACTORIAL HepG2 Assay for M61 Transcription Factor (Internal Marker) (AID 2282937); details: HepG2 Attagene CIS-FACTORIAL M61 internal marker reporter; actives raise or lower the signal
In short: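 Background-control endpoint: HepG2 cells with cis-regulated reporter constructs, 24 h exposure, reporter mRNA detected via fluorescent primer extension and capillary electrophoresis; values from bidirectional fitting with DMSO baseline.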

[3] = ATG_EGR_CIS: Attagene CIS-FACTORIAL HepG2 Assay for human Early Growth Response 1 (EGR1) (AID 2282938); details: HepG2 Attagene CIS-FACTORIAL EGR reporter mRNA; actives raise or lower the signal
In short: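 Endpoint derived by bidirectional fitting versus DMSO vehicle. Method: cis-promoter reporter units transfected into HepG2, 24 h dosing, RNA isolation, RT-PCR with 6-FAM primer extension and HpaI digestion, then capillary electrophoresis fluorescence detection.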

[4] = ATG_M_19_CIS: Attagene CIS-FACTORIAL HepG2 Assay for M19 Transcription Factor (Internal Marker) (AID 2282939); details: HepG2 Attagene CIS-FACTORIAL M19 internal marker reporter; actives raise or lower the signal
In short: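 Background-control endpoint from a multiplexed HepG2 reporter panel. Cells carrying cis-regulated reporter constructs are treated 24 h, then reporter transcripts are amplified, fluorescently labelled and sized by capillary electrophoresis. DMSO defines baseline.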

[5] = ATG_ERE_CIS: Attagene CIS-FACTORIAL HepG2 Assay for Estrogen Response Element (ERE) (AID 2282940); details: HepG2 ERE cis-reporter, Attagene RNA transcript; actives raise or lower the signal
In short: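 Cells used were human hepatoma HepG2, transfected with multiple reporter transcription units under cis-regulatory promoters. Reporter mRNA, read 24 h post-dosing via fluorescent RT-PCR products on capillary electrophoresis, was fitted bidirectionally relative to DMSO.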

[6] = ATG_Ets_CIS: Attagene CIS-FACTORIAL HepG2 Assay for human Erythroblast Transformation Specific (ETS) (AID 2282941); details: HepG2 ETS cis-reporter transcription, actives raise or lower the signal
In short: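 Multiplexed reporter transcript profiling: HepG2, 24 h treatment, total RNA to cDNA, PCR, 6-FAM labelling, HpaI cut, capillary electrophoresis. Gain- or loss-of-signal fitted against DMSO.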

[7] = target: Hepatocyte nuclear factor 3-beta (Homo sapiens) (UniProt Q9Y261); assay: ATG_FoxA2_CIS: Attagene CIS-FACTORIAL HepG2 Assay for human Forkhead box A2 (FOXA2) (AID 2282942); details: HepG2 cis-reporter transcription factor activity, 24 h; actives raise or lower the signal
In short: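 Measured: reporter mRNA induction or loss in HepG2 transiently carrying multiple cis-regulated reporter units, 24 h after dosing. Quantified by RT-PCR plus capillary electrophoresis, normalised to DMSO.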

[8] = ATG_FoxO_CIS: Attagene CIS-FACTORIAL HepG2 Assay for human Forkhead box O (FoxO) (AID 2282943); details: HepG2 Attagene cis-reporter, FoxO element, mRNA; actives raise or lower the signal
In short: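 Transfected HepG2 reporter cells exposed to test chemical for 24 h; reporter RNA measured by reverse transcription, PCR and fluorescent capillary electrophoresis; curves fitted for increases and decreases against DMSO.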

[9] = ATG_GATA_CIS: Attagene CIS-FACTORIAL HepG2 Assay for human GATA Binding Protein (AID 2282944); details: HepG2 GATA cis-element reporter, Attagene multiplex mRNA; actives raise or lower the signal
In short: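 Endogenous transcription factor activity was captured through cis-promoter-driven reporters in transfected HepG2 cells. After 24 h exposure, reporter transcripts were quantified by RT-PCR with fluorescent capillary electrophoresis, and responses fitted both directions against DMSO.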

[10] = ATG_GLI_CIS: Attagene CIS-FACTORIAL HepG2 Assay for human Zinc Finger Protein GLI1 (AID 2282945); details: HepG2, Attagene cis-factorial reporter mRNA, GLI element; actives raise or lower the signal
In short: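 Transiently transfected HepG2 cells report endogenous transcription factor activity via cis-element-driven reporter units. After 24 h compound exposure, reporter mRNA was measured by RT-PCR with capillary electrophoresis; bidirectional fitting against DMSO baseline.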

[11] = target: Bile acid receptor (Homo sapiens) (UniProt Q96RI1); assay: ATG_IR1_CIS: Attagene CIS-FACTORIAL HepG2 Assay for human Nuclear Receptor Subfamily 1 Group H Member 4 (NR1H4), IR1 submotif (AID 2282946); details: IR1 reporter transcription, actives raise or lower the signal
In short: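 Fluorescence of capillary-separated, HpaI-digested RT-PCR reporter products gave IR1-element mRNA induction in HepG2 cells 24 h after dosing. Endogenous transcription factors drove the cis-regulated reporters; activity was fitted bidirectionally against DMSO.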

[12] = ATG_GRE_CIS: Attagene CIS-FACTORIAL HepG2 Assay for human Glucocorticoid Response Elements (GRE) (AID 2282947); details: HepG2 GRE cis-reporter, Attagene multiplex mRNA; actives raise or lower the signal
In short: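 Read-out: fluorescent reporter-transcript fragments separated by capillary electrophoresis after RT-PCR. Transiently transfected HepG2 cells carrying cis-element-driven reporter units were dosed for 24 h; gain or loss of signal fitted against DMSO control.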

[13] = ATG_ISRE_CIS: Attagene CIS-FACTORIAL HepG2 Assay for human Interferon Regulatory Factor 1 (IRF1) binding to an Interferon-Stimulated Response Element (ISRE) (AID 2282948); details: HepG2 ISRE cis-reporter (Attagene), mRNA transcription readout; actives raise or lower the signal
In short: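 Signal reflects induction or loss of ISRE-linked reporter mRNA in transiently transfected HepG2 cells after a 24 h treatment, detected by fluorescent RT-PCR fragments on capillary electrophoresis and normalised to DMSO.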

[14] = ATG_M_32_CIS: Attagene CIS-FACTORIAL HepG2 Assay for M32 Transcription Factor (Internal Marker) (AID 2282949); details: HepG2 Attagene cis-factorial M32 reporter, mRNA; actives raise or lower the signal;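 note: background control marker of the multiplexed CIS panel rather than a real target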
In short: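 Using DMSO as baseline, bidirectional curve fits were applied to reporter mRNA signals. These came from transiently transfected HepG2 cells exposed for 24 h, with RNA analysed by RT-PCR, FAM primer extension, HpaI digestion and CE.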

[15] = ATG_M_06_CIS: Attagene CIS-FACTORIAL HepG2 Assay for M06 Transcription Factor (Internal Marker) (AID 2282950); details: HepG2 Attagene CIS-FACTORIAL M06 internal marker reporter; actives raise or lower the signal
In short: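 Steps: transfect HepG2 with multiplexed cis-element reporter constructs; dose chemical 24 h; extract RNA with DNase treatment; reverse-transcribe, PCR-amplify, 6-FAM label, HpaI digest; separate fragments by capillary electrophoresis. Activity fitted both directions versus DMSO.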

[16] = target: Hypoxia-inducible factor 1-alpha (Homo sapiens) (UniProt Q16665); assay: ATG_HIF1a_CIS: Attagene CIS-FACTORIAL HepG2 Assay for human Hypoxia Inducible Factor 1 (HIF1A) (AID 2282951); details: HepG2 Attagene cis-factorial HIF1a reporter transcription; actives raise or lower the signal
In short: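 Dosed 24 h, transfected HepG2 cells yielded total RNA whose reporter transcripts were RT-PCR-amplified and sized by capillary electrophoresis using fluorescent labelling; DMSO defined baseline, with gain and loss of signal both fitted.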

[17] = target: Hepatocyte nuclear factor 6 (Homo sapiens) (UniProt Q9UBC0); assay: ATG_HNF6_CIS: Attagene CIS-FACTORIAL HepG2 Assay for human Hepatocyte Nuclear Factor 6 (HNF6) (AID 2282952); details: HepG2 Attagene cis-factorial HNF6 reporter transcription; actives raise or lower the signal
In short: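 Endogenous transcription factor activity in human HepG2 liver cells was captured through cis-regulated reporter constructs. After 24 h treatment, reporter mRNA was measured by RT-PCR with capillary electrophoresis, and activity was fitted in both directions relative to DMSO.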

[18] = target: Heat shock factor protein 1 (Homo sapiens) (UniProt Q00613); assay: ATG_HSE_CIS: Attagene CIS-FACTORIAL HepG2 Assay for human Heat Shock Transcription Factor 1 (HSE) (AID 2282953); details: HepG2 HSE cis-reporter, Attagene RNA transcription; actives raise or lower the signal
In short: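 Cells were transfected with cis-element-driven reporter constructs, dosed for 24 h, then total RNA was reverse-transcribed and reporter cDNA amplified, FAM-labelled and digested with HpaI. Fragments were resolved by capillary electrophoresis; gain or loss was fitted against DMSO.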

[19] = ATG_PBREM_CIS: Attagene CIS-FACTORIAL HepG2 Assay for human Phenobarbital-responsive Enhancer Module (PBREM) (AID 2282955); details: HepG2 PBREM cis-reporter, Attagene multiplexed transcription; actives raise or lower the signal
In short: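 Transfected liver-derived HepG2 cells exposed 24 h; PBREM reporter transcript quantified via RT-PCR and capillary electrophoresis, with activity in either direction referenced to DMSO.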

[20] = ATG_MRE_CIS: Attagene CIS-FACTORIAL HepG2 Assay for human Metal Responsive Element (MRE) (AID 2282954); details: HepG2 MRE cis-reporter transcription, Attagene multiplex; actives raise or lower the signal
In short: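 RT-PCR/capillary electrophoresis readout of reporter mRNA, 24 h post-dosing, in HepG2 cells transfected with multiplexed cis-regulated reporter constructs. Gain or loss of signal fitted bidirectionally against DMSO baseline.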

Measured: AC50

Bile acid receptor (Homo sapiens), sequence (Q96RI1 whole entry, looked up): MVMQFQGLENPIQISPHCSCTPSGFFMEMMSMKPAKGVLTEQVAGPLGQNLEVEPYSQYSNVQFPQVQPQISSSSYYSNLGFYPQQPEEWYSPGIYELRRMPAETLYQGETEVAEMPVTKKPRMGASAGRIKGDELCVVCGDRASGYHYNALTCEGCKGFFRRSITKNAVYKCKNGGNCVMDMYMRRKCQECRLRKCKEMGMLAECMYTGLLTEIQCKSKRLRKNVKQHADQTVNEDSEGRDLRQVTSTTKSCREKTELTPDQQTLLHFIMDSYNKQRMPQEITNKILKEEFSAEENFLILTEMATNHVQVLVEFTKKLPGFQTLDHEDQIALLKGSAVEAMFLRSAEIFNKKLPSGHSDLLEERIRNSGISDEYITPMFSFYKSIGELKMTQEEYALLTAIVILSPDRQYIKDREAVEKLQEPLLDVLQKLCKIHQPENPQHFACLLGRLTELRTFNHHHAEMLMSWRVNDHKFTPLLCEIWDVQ
Hypoxia-inducible factor 1-alpha (Homo sapiens), sequence (Q16665 whole entry, looked up): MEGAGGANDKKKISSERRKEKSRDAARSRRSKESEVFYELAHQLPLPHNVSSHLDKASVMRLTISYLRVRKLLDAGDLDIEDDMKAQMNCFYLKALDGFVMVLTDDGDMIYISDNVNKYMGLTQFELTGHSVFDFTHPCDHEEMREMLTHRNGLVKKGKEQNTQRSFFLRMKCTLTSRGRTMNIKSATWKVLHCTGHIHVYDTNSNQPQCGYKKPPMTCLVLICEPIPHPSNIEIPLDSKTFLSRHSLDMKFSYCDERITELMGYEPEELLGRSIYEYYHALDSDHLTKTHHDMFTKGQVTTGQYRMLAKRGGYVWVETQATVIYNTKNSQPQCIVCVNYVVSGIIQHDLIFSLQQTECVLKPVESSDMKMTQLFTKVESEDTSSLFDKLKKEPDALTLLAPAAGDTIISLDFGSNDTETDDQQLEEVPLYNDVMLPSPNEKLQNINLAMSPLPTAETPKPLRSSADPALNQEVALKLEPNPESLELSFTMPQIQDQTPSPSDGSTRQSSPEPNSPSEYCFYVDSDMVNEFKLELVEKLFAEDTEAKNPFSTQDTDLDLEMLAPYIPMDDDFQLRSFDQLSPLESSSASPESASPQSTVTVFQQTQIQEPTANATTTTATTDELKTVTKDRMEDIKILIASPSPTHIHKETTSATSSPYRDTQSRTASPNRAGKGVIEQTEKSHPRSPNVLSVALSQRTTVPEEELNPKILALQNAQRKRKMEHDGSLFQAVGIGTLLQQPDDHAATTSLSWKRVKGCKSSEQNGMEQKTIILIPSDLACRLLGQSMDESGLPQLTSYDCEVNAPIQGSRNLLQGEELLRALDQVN
Hepatocyte nuclear factor 3-beta (Homo sapiens), sequence (Q9Y261 whole entry, looked up): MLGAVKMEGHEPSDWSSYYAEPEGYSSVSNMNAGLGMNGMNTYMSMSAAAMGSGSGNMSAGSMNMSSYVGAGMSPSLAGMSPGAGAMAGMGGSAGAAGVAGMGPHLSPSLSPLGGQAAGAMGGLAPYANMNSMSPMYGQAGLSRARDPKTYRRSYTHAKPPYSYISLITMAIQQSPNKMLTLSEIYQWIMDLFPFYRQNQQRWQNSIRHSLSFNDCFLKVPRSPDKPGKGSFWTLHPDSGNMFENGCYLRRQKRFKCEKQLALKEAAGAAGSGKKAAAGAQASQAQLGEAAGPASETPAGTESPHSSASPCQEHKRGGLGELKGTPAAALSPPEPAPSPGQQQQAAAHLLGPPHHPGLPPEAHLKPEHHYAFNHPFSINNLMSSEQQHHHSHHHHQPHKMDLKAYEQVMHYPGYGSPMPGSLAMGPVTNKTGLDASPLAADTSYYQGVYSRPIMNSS
Heat shock factor protein 1 (Homo sapiens), sequence (Q00613 whole entry, looked up, the tested form may be a part): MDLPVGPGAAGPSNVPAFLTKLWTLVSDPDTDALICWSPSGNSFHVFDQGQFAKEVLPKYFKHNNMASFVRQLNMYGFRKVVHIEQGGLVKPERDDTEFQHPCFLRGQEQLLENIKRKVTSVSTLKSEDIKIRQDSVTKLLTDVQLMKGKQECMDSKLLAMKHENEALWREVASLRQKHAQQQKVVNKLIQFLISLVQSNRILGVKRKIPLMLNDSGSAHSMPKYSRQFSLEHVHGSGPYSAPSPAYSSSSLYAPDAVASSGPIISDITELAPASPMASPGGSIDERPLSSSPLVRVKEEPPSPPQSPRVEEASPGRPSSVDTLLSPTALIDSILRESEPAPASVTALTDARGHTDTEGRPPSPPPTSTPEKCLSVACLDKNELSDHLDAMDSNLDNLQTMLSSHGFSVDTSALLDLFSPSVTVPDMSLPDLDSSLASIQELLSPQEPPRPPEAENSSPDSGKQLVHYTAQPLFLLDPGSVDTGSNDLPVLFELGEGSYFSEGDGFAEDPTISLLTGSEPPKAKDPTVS
Hepatocyte nuclear factor 6 (Homo sapiens), sequence (Q9UBC0 whole entry, looked up): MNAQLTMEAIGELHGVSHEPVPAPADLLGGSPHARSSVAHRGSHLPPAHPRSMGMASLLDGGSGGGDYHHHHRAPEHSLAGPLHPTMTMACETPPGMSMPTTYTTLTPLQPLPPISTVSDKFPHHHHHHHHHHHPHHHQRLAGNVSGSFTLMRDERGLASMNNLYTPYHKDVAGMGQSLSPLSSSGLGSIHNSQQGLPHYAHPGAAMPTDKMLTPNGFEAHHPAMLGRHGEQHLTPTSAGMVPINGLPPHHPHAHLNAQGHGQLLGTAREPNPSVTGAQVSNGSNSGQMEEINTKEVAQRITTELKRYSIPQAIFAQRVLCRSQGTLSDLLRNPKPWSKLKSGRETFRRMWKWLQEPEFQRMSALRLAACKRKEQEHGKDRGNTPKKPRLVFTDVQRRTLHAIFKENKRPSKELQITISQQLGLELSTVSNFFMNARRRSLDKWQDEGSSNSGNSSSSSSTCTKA

COc1ccc(OC(F)(F)F)cc1CN[C@H]1CCCN[C@H]1c1ccccc1
active: [1] 11 µM | [18] 2.74 µM
inactive: [2] | [3] | [4] | [5] | [6] | [7] | [8] | [9] | [10] | [11] | [12] | [13] | [14] | [15] | [16] | [17] | [19]

NC(=Nc1ccccc1)Nc1ccccc1
active: [3] 39.2 µM | [13] 5.79 µM | [20] 28 µM
inactive: [1] | [2] | [4] | [5] | [6] | [7] | [8] | [9] | [10] | [11] | [12] | [15] | [16] | [17] | [18]

CC(C)OC(=O)C(C)(C)Oc1ccc(C(=O)c2ccc(Cl)cc2)cc1
inactive: [1] | [2] | [4] | [6] | [7] | [8] | [9] | [10] | [11] | [12] | [14] | [15] | [17] | [18] | [19]
active: [3] 38.4 µM | [5] 27.7 µM | [13] 49 µM | [20] 43.6 µM

O=C(NS(=O)(=O)/C=C/c1cccs1)c1ccc(F)cc1Br
inactive: [1] | [2] | [3] | [4] | [5] | [6] | [7] | [8] | [9] | [10] | [11] | [12] | [13] | [15] | [16] | [17] | [18] | [19]

CN(C)CCCN(C)CCCN(C)C
inactive: [1] | [2] | [3] | [4] | [5] | [6] | [7] | [8] | [9] | [10] | [11] | [12] | [13] | [14] | [15] | [16] | [17] | [18]

CC(=O)O[C@]1(C(C)=O)CC[C@H]2[C@@H]3C=C(Cl)C4=CC(=O)[C@@H]5C[C@@H]5[C@]4(C)[C@H]3CC[C@@]21C
active: [1] 165 µM and 78.6 µM and 50.5 µM | [3] 27.9 µM and 40.3 µM and 100 µM | [4] 180 µM | [8] 150 µM and 158 µM and 48.6 µM | [9] 174 µM and 48.9 µM | [10] 100 µM and 145 µM | [13] 77.5 µM | [17] 165 µM and 57.2 µM | [18] 83.8 µM [middle of 4 runs] | [20] 100 µM [middle of 4 runs]
inactive: [1] | [2] | [3] | [4] | [6] | [7] | [8] | [9] | [10] | [13] | [15] | [17] | [18] | [20]

Nc1nc(=S)c2[nH]cnc2[nH]1
inactive: [1] | [2] | [3] | [4] | [6] | [7] | [8] | [9] | [10] | [12] | [13] | [14] | [15] | [16] | [17] | [18] | [19]
active: [5] 98.1 µM
